Measurements as given in PubChem BioAssay AID1159580 (chemical genetic matrix, 2015).
The whole screen tested about 5,500 compounds, of which about 2,000 (36%) were called active. About 18% were inconclusive and are not listed. No stated cut-off is given here; in the data, active means normalized growth mostly below about 0.91 (no sharp cut-off); inconclusive means no clear call, values can overlap the other calls; inactive means mostly above about 0.92. The list shows a part of the results.

Test: chemical genetic growth profiling, strain panel (AID 1159580);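 further: tested at 20 µM; growth read once vehicle control cultures reached saturation at 30 °C; 1 = growth at the plate median or of vehicle wells; lower values mean less growth of the strain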
Conditions: S. cerevisiae deletion strains, growth OD

Measured: normalized growth

COc1cccc(/C=C/C(=O)O)c1C(C)C
inactive: locus YAL021C, strain ccr4, active compounds read low 0.952 | locus YAL026C, strain drs2, active compounds read low 0.983 | locus YAL030W, strain snc1, active compounds read low 0.978 | locus YBL061C, strain skt5, active compounds read low 0.973 | locus YBR009C, strain hhf1, active compounds read low 1.01 | locus YBR023C, strain chs3, active compounds read low 0.973 | locus YBR171W, strain sec66, active compounds read low 0.969 | locus YBR231C, strain swc5, active compounds read low 0.976 | locus YBR279W, strain paf1, active compounds read low 0.995 | locus YCL011C, strain gbp2, active compounds read low 0.999 | locus YCL016C, strain dcc1, active compounds read low 0.982 | locus YCL069W, strain vba3, active compounds read low 0.982 | locus YCR088W, strain abp1, active compounds read low 0.977 | locus YDL005C, strain med2, active compounds read low 0.96 | locus YDL040C, strain nat1, active compounds read low 0.988 | locus YDR001C, strain nth1, active compounds read low 0.983 | locus YDR069C, strain doa4, active compounds read low 0.97 | locus YDR137W, strain rgp1, active compounds read low 0.992 | locus YDR159W, strain sac3, active compounds read low 0.917 | locus YDR195W, strain ref2 0.96 | locus YDR297W, strain sur2, active compounds read low 0.973 | locus YDR334W, strain swr1, active compounds read low 0.983 | locus YDR335W, strain msn5, active compounds read low 0.994 | locus YDR392W, strain spt3, active compounds read low 0.961 | locus YEL003W, strain gim4, active compounds read low 0.994 | locus YEL037C, strain rad23, active compounds read low 0.985 | locus YEL061C, strain CIN8 (second series), active compounds read low 1 | locus YER015W, strain faa2, active compounds read low 0.977 | locus YER016W, strain bim1, active compounds read low 0.981 | locus YER111C, strain swi4, active compounds read low 0.976 | locus YER155C, strain BEM2 (second series), active compounds read low 0.967 | locus YFR010W, strain ubp6, active compounds read low 0.99 | locus YGL167C, strain pmr1, active compounds read low 0.978 | locus YGL173C, strain kem1, active compounds read low 0.991 | locus YGL227W, strain vid30, active compounds read low 0.985 | locus YGL240W, strain doc1, active compounds read low 0.984 | locus YGL253W, strain hxk2, active compounds read low 0.98 | locus YHR013C, strain ard1, active compounds read low 0.957 | locus YHR027C, strain rpn1, active compounds read low 0.995 | locus YHR142W, strain chs7, active compounds read low 0.996 | locus YJL092W, strain hpr5, active compounds read low 0.983 | locus YJL095W, strain BCK1 (second series), active compounds read low 0.974 | locus YJL115W, strain asf1, active compounds read low 0.972 | locus YJL129C, strain trk1, active compounds read low 0.973 | locus YJL154C, strain vps35, active compounds read low 0.983 | locus YJL164C, strain tpk1, active compounds read low 0.985 | locus YJL166W, strain qcr8, active compounds read low 0.982 | locus YJL187C, strain SWE1, active compounds read low 0.998 | locus YKL160W, strain elf1, active compounds read low 0.987 | locus YKR026C, strain gcn3, active compounds read low 0.982 | locus YKR091W, strain srl3, active compounds read low 0.999 | locus YLL001W, strain dnm1, active compounds read low 0.988 | locus YLL026W, active compounds read low 0.972 | locus YLL041C, strain sdh2, active compounds read low 0.971 | locus YLR027C, strain aat2, active compounds read low 0.989 | locus YLR221C, strain rsa3, active compounds read low 0.999 | locus YLR258W, strain gsy2, active compounds read low 0.986 | locus YLR262C, strain YPT6 (second series), active compounds read low 1.03 | locus YLR320W, strain mms22, active compounds read low 0.975 | locus YLR342W, strain FKS1, active compounds read low 0.982 | locus YLR357W, strain rsc2, active compounds read low 0.945 | locus YLR370C, strain arc18, active compounds read low 0.993 | locus YLR384C, strain iki3, active compounds read low 0.989 | locus YML120C, strain ndi1, active compounds read low 0.979 | locus YMR058W, strain fet3, active compounds read low 0.976 | locus YMR125W, strain sto1, active compounds read low 0.988 | locus YMR129W, active compounds read low 0.99 | locus YMR205C, strain PFK2, active compounds read low 0.937 | locus YMR231W, strain pep5, active compounds read low 0.977 | locus YNL071W, strain lat1, active compounds read low 0.982 | locus YNL209W, strain ssb2, active compounds read low 1.01 | locus YNL248C, strain rpa49, active compounds read low 0.988 | locus YNL322C, strain KRE1 (second series), active compounds read low 0.951 | locus YNR049C, strain mso1, active compounds read low 0.967 | locus YOR001W, strain rrp6, active compounds read low 0.998 | locus YOR070C, strain gyp1, active compounds read low 0.999 | locus YOR080W, strain dia2, active compounds read low 0.994 | locus YOR083W, strain WHI5, active compounds read low 0.981 | locus YOR106W, strain vam3, active compounds read low 1.01 | locus YOR265W, strain rbl2, active compounds read low 0.973 | locus YOR270C, strain vph1, active compounds read low 1.02 | locus YOR290C, strain snf2, active compounds read low 0.98 | locus YPL051W, strain arl3, active compounds read low 0.996 | locus YPL078C, strain atp4, active compounds read low 1.01 | locus YPL106C, strain sse1, active compounds read low 0.929 | locus YPL240C, strain hsp82, active compounds read low 0.976
